This is part of a sample that, as a whole, favours compounds with a hit. Of some 79,000 tested, about 15% had one in any assay. Rule as the data show it: active = growth inhibition above about 70%; inactive = the rest. Where a SMILES comes first, the peptide text is derived from it. [ ]: non-standard residue; d: D form. The star is where a group is joined. Cbz = O=C(OCc1ccccc1)*; Nva = CCC[CH](N)C(=O)O
Tests used:
[1] = NCI Yeast Anticancer Drug Screen. Data for the rad50 strain (AID 155);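 also: 0% = growth of vehicle-only cultures of the same strain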; settings: S. cerevisiae rad50 strain growth inhibition; at 50.0 µM; active compounds read high
Outline: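 Readout: growth inhibition relative to vehicle-treated cultures. Compound exposure was carried out in a genetically defined yeast strain deficient in DNA damage repair.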

[2] = NCI Yeast Anticancer Drug Screen. Data for the mec2-1 strain (AID 157); settings: S. cerevisiae mec2-1 strain, at 50.0 µM, active compounds read high
Outline: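 Strain: mec2-1 (DNA repair/cell cycle alteration). Compound exposure, then growth measured; inhibition expressed relative to vehicle.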

[3] = NCI Yeast Anticancer Drug Screen. Data for the sgs1 mgt1 strain (AID 161);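 also: 0% = growth of cultures given vehicle only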; settings: S. cerevisiae sgs1 mgt1 strain, at 50.0 µM, active compounds read high
Outline: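 Inhibition of yeast growth, normalised to vehicle-treated controls, is reported for a strain bearing genetic alterations in DNA damage repair.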

[4] = NCI Yeast Anticancer Drug Screen. Data for the cln2 rad14 strain (AID 165);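 also: 0% = growth equal to vehicle treated cultures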; settings: S. cerevisiae cln2 rad14 strain, at 50.0 µM, active compounds read high
Outline: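 Compounds are applied to the cln2 rad14 yeast strain, and growth is then compared with that of vehicle-treated cultures to give inhibition.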

[5] = NCI Yeast Anticancer Drug Screen. Data for the bub3 strain (AID 167); settings: S. cerevisiae bub3 mutant strain, at 50.0 µM, active compounds read high
Outline: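 Readout: yeast growth inhibition, expressed relative to vehicle-only wells. The test organism is a mutant strain from a panel with lesions in DNA repair or checkpoint genes.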

[6] = NCI Yeast Anticancer Drug Screen. Data for the mlh1 rad18 strain (AID 175); settings: S. cerevisiae mlh1 rad18 strain growth inhibition; at 50.0 µM; active compounds read high
Outline: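 Read-out is yeast growth inhibition, calculated against vehicle-only controls. The compound was applied to a strain engineered with DNA damage repair alterations.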

Measured: growth inhibition

CC(CNC(N)=O)NC(N)=O (configuration not stated)
inactive: [1] -23.8% | [2] -15.8% | [3] -32.4% | [4] 11.4% | [5] -19.6% | [6] -24.4%

CNc1nc(Cl)cc2nc(Cl)cn12
inactive: [1] -2.15% | [2] 15.8% | [3] -18.6% | [4] -12.1% | [5] 8.3% | [6] 4.55%

COc1cc(OC)c(-c2cc(C(=O)O)c3cc4ccccc4cc3n2)c(OC)c1
inactive: [1] 18.2% | [2] 23.2% | [3] 24.1% | [4] 16.7% | [5] 21.6% | [6] 32%

CCCC(NC(=O)OCc1ccccc1)C(=O)NC(CCSC)C(=O)O (configuration not stated) (Cbz-[Nva]-Met-OH; configuration not given here)
inactive: [1] -54.6% | [2] -1.6% | [3] -4.65% | [4] 11.5% | [5] -0.85% | [6] -5.95%

COc1ccc(OCc2nc3cc(C(F)(F)F)ccc3nc2-c2ccccc2)cc1
inactive: [1] -2.65% | [2] 3.45% | [3] 11.2% | [4] 5.2% | [5] 25.9% | [6] -70.4%

CC(C)=C1C=CC=C1
inactive: [1] -8% | [2] 0.65% | [3] 1.6% | [4] -5% | [5] 9.4% | [6] -6.95%

O=[N+]([O-])C(/C=C(\Cl)[N+](=O)[O-])=C(N1CCCCC1)N1CCCCC1
inactive: [1] 10.8% | [2] -1.8% | [3] 5.85% | [4] -5.55% | [5] 26.2% | [6] 18.1%

COc1ccc2c3c(c4ccccc4c2c1)C(=O)OC3=O
inactive: [1] 27.8% | [2] 11.2% | [3] 16.7% | [4] 18.6% | [5] 21.8% | [6] 19.2%

Cc1cccc(-c2nc3sc(-c4cccc(C)n4)nc3s2)n1
inactive: [1] -9.7% | [2] 3.05% | [3] -13.3% | [4] -29.6% | [5] 4.05% | [6] -16.3%

CCc1c(Cc2[nH]c(C=O)c(C)c2CC)[nH]c(C=O)c1C
inactive: [1] 6.85% | [2] -11.9% | [3] 11.2% | [4] -1.05% | [5] 5.45% | [6] 3.8%

CC(=O)Nc1nc(NC(C)=O)c2[nH]c(CO)nc2n1
inactive: [1] -4.2% | [2] -10.4% | [3] -11.8% | [4] -33.6% | [5] -61.3% | [6] -11.7%

CCC(C(N)=O)C(N)=O
inactive: [1] -20.1% | [2] -27.9% | [3] -34.5% | [4] 15.8% | [5] -1.3% | [6] -6.1%

CCCCCCC(=O)NC(O)C(Cl)(Cl)C(C)Cl (configuration not stated)
inactive: [1] 1.1% | [2] -6.6% | [3] -6.2% | [4] -56.8% | [5] -19.8% | [6] 4.1%

COc1cc2c(cc1OC)C(=O)/C(=C/c1ccc(O)cc1)CC2
inactive: [1] 36.5% | [2] -8.9% | [3] 43.5% | [4] 24.9% | [5] 23.2% | [6] 22.4%

Cc1nc(=S)[nH][nH]1
inactive: [1] -0.75% | [2] 16.9% | [3] 6.15% | [4] 3.5% | [5] 8.15% | [6] 1%

CCC(=O)C(=O)C1CCCCC1=O (configuration not stated)
inactive: [1] -2.4% | [2] -3.8% | [3] -2.5% | [4] -9.05% | [5] -17.6% | [6] -0.05%

N#CC1(N(O)C(=O)Nc2ccccc2)CCCCC1
inactive: [1] 5.55% | [2] -10.3% | [3] -0.4% | [4] -7.05% | [5] 5.8% | [6] -13.1%

Cn1cnc(N)c1S(N)(=O)=O
inactive: [1] -11.8% | [2] 2.45% | [3] 9.7% | [4] -6% | [5] -6.3% | [6] 26.1%

Cc1ccc(NC(=O)Oc2ccccn2)cc1
inactive: [1] -9.7% | [2] -30.5% | [3] -8.05% | [4] -4.4% | [5] -0.35% | [6] -6.25%

C=CCOC(=O)Nc1ccc(S(=O)(=O)N(CCC)CCC)cc1
inactive: [1] -13.3% | [2] -33% | [3] 32% | [4] -23.4% | [5] -14.7% | [6] -17.2%

O=C(OCC(OC(=O)c1ccccc1)C1CC(C(O)C2CCCCC2)C(=O)O1)c1ccccc1 (configuration not stated)
inactive: [1] 5.25% | [2] 22.1% | [3] 45.9% | [4] 10.2% | [5] 22.2% | [6] 30.6%

Cn1c2c(c3ccccc31)CCN=C2C1CCCOC1=O (configuration not stated)
inactive: [1] -27.6% | [2] -54.2% | [3] -21.1% | [4] -17.5% | [5] -9.3% | [6] -39.1%

CC(=O)CCC1(C)CCCC(C)(C)CC1=O (configuration not stated)
inactive: [1] -1.3% | [2] 5.15% | [3] 3.75% | [4] -9.55% | [5] -28% | [6] -12.2%

CCc1cc(C)cc(CC)c1N
inactive: [1] 5.45% | [2] -14.2% | [3] -8.55% | [4] -24.6% | [5] 20.9% | [6] 3.8%

O=C(O)C1(C(=O)O)CCN(S(=O)(=O)c2ccccc2)CC1
inactive: [1] -4% | [2] -10.9% | [3] -39% | [4] -5.2% | [5] -9.85% | [6] -7%

O=C(Nc1ccccc1)Nc1ccc2ccccc2c1
inactive: [1] -7.75% | [2] -0.2% | [3] 2.1% | [4] -22.2% | [5] 12.9% | [6] -10.9%

CC(=O)OCC1OC(n2ccc(=O)[nH]c2=O)C(NC(=O)C(F)(F)F)C(OC(C)=O)C1OC(C)=O (configuration not stated)
inactive: [1] 2.4% | [2] -5.4% | [3] -11.2% | [4] -11.2% | [5] -2.05% | [6] -11.7%

CC(Oc1ccccc1-c1ccccc1)C(=O)N(C)C (configuration not stated)
inactive: [1] -15.2% | [2] -0.2% | [3] 1.45% | [4] 0.75% | [5] -20.6% | [6] -45.6%

CCOc1c(/C=C\c2cc(/C=C/c3cccc(OC)c3OCC)c([N+](=O)[O-])cc2[N+](=O)[O-])cccc1OC
inactive: [1] 16.4% | [2] -13.7% | [3] 1.75% | [4] -36.6% | [5] -4.45% | [6] 9.55%

c1ccc(C(c2ccccc2)c2cc(-c3cc(C(c4ccccc4)c4ccccc4)[nH]n3)n[nH]2)cc1
inactive: [1] -9.25% | [2] 21.4% | [3] -7.55% | [4] -28.6% | [5] -11.6% | [6] 6.25%

O=C(O)CCCc1ccc2c(c1)oc1ccccc12
inactive: [1] -18.6% | [2] -6.3% | [3] 1.5% | [4] -18.6% | [5] 13.6% | [6] 20.9%

C=CS(=O)(=O)c1ccc(Nc2cc(S(=O)(=O)O)c(N)c3c2C(=O)c2ccccc2C3=O)cc1
inactive: [1] -20.2% | [2] -30.9% | [3] -4.1% | [4] 2.9% | [5] -19.3% | [6] -36.1%

COc1cccc(/C=N\N=C\c2cccc(OC)c2O)c1O
inactive: [1] 2.65% | [2] 2.7% | [3] -11.4% | [4] -7.05% | [5] 26.6% | [6] 33.9%

CC1CCC2CCCCC2/C1=N\NC(N)=O (configuration not stated)
inactive: [1] -10.8% | [2] -3.9% | [3] 3.95% | [4] 2.35% | [5] 0.25% | [6] -16.7%

O=C(CNc1ccc(Cl)cc1Cl)NC1C=Cc2ccc(S(=O)(=O)Nc3ccc(Cl)cc3Cl)cc2C1=O (configuration not stated)
inactive: [1] 34.5% | [2] 20.4% | [3] 44% | [4] 14.2% | [5] 29.1% | [6] 33.1%

Cn1c(=O)n(C2OC(CO)C(O)C2O)c2ncnc(N)c21 (configuration not stated)
inactive: [1] 8.9% | [2] 0.55% | [3] -5.8% | [4] -43.1% | [5] -2.9% | [6] 4.65%

O=S(=O)(NO)c1ccc(Cl)cc1
inactive: [1] 12.5% | [2] 7.8% | [3] 8.35% | [4] 23.8% | [5] 6.7% | [6] 3.2%
